# Source: PubChem BioAssay AID652023 (National Center for Advancing Translational Sciences (NCATS), 2013)
# This is one part of the list. Records with an inconclusive call do not appear. The source made the active and inactive calls. Calls come from the whole dose curve; as a rule, active = well fitted inhibition curve with a large enough effect; inconclusive = small, poorly fitted or top-dose-only effect; inactive = flat fitted curve, though single readings scatter.
# Target: Thioredoxin reductase 1, cytoplasmic (Rattus norvegicus) (UniProt O89049)
# Assay: qHTS Assay for Inhibitors of Mammalian Selenoprotein Thioredoxin Reductase 1 (TrxR1): Hit Validation in Primary Screen
# Settings: recombinant TrxR1, NADPH fluorescence consumption, selenite substrate
# Text: The selenoprotein thioredoxin reductase (TrxR; EC 1.8.1.9) is a FAD containing homodimeric pyridine nucleotide-disulfide oxidoreductase with many cellular roles. Together with NADPH and its prime substrate thioredoxin (Trx), the enzyme forms the core of the Trx system. The mammalian Trx system exerts a wide spectrum of functions including redox regulation, antioxidant defense, regulation of transcription factors as well as support of cell growth and replication. Many of these functions involve the reduction of Trx, which may subsequently reduce a number of different substrates including ribonucleotide reductase, peroxiredoxins or NFkB. […]
# Assay protocol: 2 uL of reagents (buffer in column 4 as negative control and 90 nM rTrxR1 in columns 1-3 and 5-48) were dispensed into Greiner black solid-bottom 1,536-well assay plates, followed by 1 uL of NADPH (400 uM final concentration) to each well. […] The plate was immediately transferred to a ViewLux high-throughput CCD imager (PerkinElmer), wherein kinetic measurements of NADPH fluorescence (Ex 340 nm, Em 450 nm) were acquired (8 minute kinetic read). Read 1 was utilized to assess the capacity of a compound to serve as an rTrxR1 substrate, i.e. a decrease in NADPH fluorescence compared to the no-compound background is an indication of a substrate behavior for that particular compound. […]
# Sequence of Thioredoxin reductase 1, cytoplasmic (Rattus norvegicus) (O89049 whole entry, looked up): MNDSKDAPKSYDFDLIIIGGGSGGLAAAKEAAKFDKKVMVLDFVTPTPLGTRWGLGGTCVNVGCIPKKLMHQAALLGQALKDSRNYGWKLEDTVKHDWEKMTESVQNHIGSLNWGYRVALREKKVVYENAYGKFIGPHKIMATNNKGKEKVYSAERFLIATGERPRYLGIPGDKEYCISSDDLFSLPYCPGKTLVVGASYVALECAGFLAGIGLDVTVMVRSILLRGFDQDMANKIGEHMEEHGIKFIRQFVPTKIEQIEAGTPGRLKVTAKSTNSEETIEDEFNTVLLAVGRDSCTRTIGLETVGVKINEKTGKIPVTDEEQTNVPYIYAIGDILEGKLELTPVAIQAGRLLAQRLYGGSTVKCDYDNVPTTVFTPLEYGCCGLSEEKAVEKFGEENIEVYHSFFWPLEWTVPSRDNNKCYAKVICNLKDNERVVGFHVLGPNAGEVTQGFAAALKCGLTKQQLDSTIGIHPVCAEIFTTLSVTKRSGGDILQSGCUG
smiles,measurement,value
CC1CCN(C(=O)c2ccc(S(=O)(=O)Cc3cc(F)ccc3F)c([N+](=O)[O-])c2)CC1,Potency,2380 nM (active)
